Source: PubChem
Shown is part of a subset that was picked to be rich in hits.
RMI FANCM FP: blocks RMI1/RMI2 complex binding to FANCM MM2 peptide | Fluorescence polarization, RMI core complex with F-MM2 peptide; hits give low values | FP signal (polarization) at 33 µM | actives 0.58% (n = 70,000) | AID 1159607; in the data active = FP signal below about 40
Each line names hits and unclear results; the compound was inactive in the other large screens; ! = not confirmed by another sample.

Cc1ccc(-c2csc(NC(=O)c3nc4ccccc4s3)n2)o1	none
CCOC(=O)OCCN1C(=O)c2cccc3c(Br)ccc(c23)C1=O	none
CCOC(=O)CCC(=O)N1CCN(Cc2nc(-c3ccco3)cs2)CC1	none
CC(C)c1ccc(NC(=O)NC2CC(=O)N(c3ccc(F)cc3)C2)cc1 (stereo not given)	none
COc1ccccc1CNC(=O)Cc1csc(Nc2ccc(F)cc2)n1	none
O=C(O)c1ccnc2ncccc12	none
C=CCn1c(SCCC(=O)NCCc2ccccc2)nc2scc(-c3ccc(F)cc3)c2c1=O	none
O=C(Cn1ccn2nc(-c3ccc(Cl)cc3)cc2c1=O)Nc1cc(C(F)(F)F)ccc1Cl	none
O=C(NCCS(=O)(=O)NC1CCCCC1)c1ccccc1	none
CCCN1CCCc2cc(CCNC(=O)CC(C)(C)C)ccc21	none
COCC(=O)N1CCCc2ccc(NS(=O)(=O)Cc3cccc(C)c3)cc21	none
Cc1cc2cc(CNC(=O)c3ccccc3Cl)ccc2n1C	RMI FANCM FP 30
COCCN1CCCc2ccc(NS(=O)(=O)c3cccc(C)c3)cc21	none
N#Cc1c(-c2cccnc2)c2c([nH]c1=O)-c1ccccc1SC2	RMI FANCM FP 33
Cc1ccc(C(C)C)cc2c(C)ccc1-2	none
CCOc1cn(C)c(C(=O)NCc2cccs2)cc1=O	none
CC(=O)OC1C([N+]2(C)CCCCC2)C[C@H]2C3CC[C@H]4C[C@H](OC(C)=O)C([N+]5(C)CCCCC5)CC4(C)[C@H]3CCC12C (stereo not given in full)	RMI FANCM FP -9
O=C(CSc1nc2sc3c(c2c(=O)n1-c1ccccc1)CCCC3)Nc1cccc(-c2nc3ccccc3s2)c1	none
O/N=C\c1ccc(-c2cc(C(F)(F)F)cc(C(F)(F)F)c2)o1	none
C/C(=N/Nc1nc2c(c(=O)n(C)c(=O)n2C)n1CCc1ccccc1)c1ccc(O)cc1	none
O=C(O)/C=C\C(=O)Nc1cccc2ccccc12	RMI FANCM FP -3
Cc1cc(C)n(CC(=O)N2CCN(c3ccccc3F)CC2)c(=O)c1C#N	none
O=C1OC(=O)c2ccc(Br)c3cccc1c23	none
CCOC(=O)/C=C/C(=O)Nc1sc(C)c(C)c1C(N)=O	none
CC(=O)Nc1ccc(NC(=O)CSc2ccc(S(=O)(=O)C(F)(F)F)cc2[N+](=O)[O-])cc1	none
CCN1CCCc2cc(CCNC(=O)NC(C)(C)C)ccc21	none
CCOC(=O)c1ccc(N2CCOCC2)c(NS(=O)(=O)c2ccccc2[N+](=O)[O-])c1	none
C=CCn1c(SCC(=O)Nc2ccccc2OC)nc2scc(-c3ccc(C)o3)c2c1=O	none
Cc1[nH]c2ccccc2c1C(Nc1ccccn1)c1cccc([N+](=O)[O-])c1 (stereo not given)	RMI FANCM FP 25!
Cc1csc(NC(=O)CN2CCN(Cc3nc(-c4cccs4)cs3)CC2)n1	none
CN1CCc2c(sc3nc(NC(=O)c4ccc(OC(F)(F)F)cc4)sc(=O)c23)C1	none
COc1ccc(Cl)cc1S(=O)(=O)Cc1nc(-c2ccc(OC(C)C)cc2)no1	none
COc1cc(-c2ccc(=O)n(CC(=O)Nc3ccc(F)cc3F)n2)cc(OC)c1OC	none
CCNC(=O)Cn1c(CO)cnc1SCC(=O)Nc1ccccc1C(F)(F)F	none
COCc1cc(C)nc2oc(C(=O)c3ccccc3)c(N)c12	none
COc1ccc(-c2cc(C(F)(F)F)n3nc(-c4cccs4)cc3n2)cc1OC	RMI FANCM FP 9
CC(=O)c1c(C)oc2ccc(N(C(=O)Oc3ccccc3)S(=O)(=O)c3ccc(Cl)c([N+](=O)[O-])c3)cc12	none
Cc1c(Cc2ccc3c(c2)OCO3)sc(NC(=O)c2cc3cc([N+](=O)[O-])ccc3s2)c1C#N	none
CNN1C(=O)c2cccc3cccc(c23)C1=O	none
N/C(=N\OC(=O)Nc1cccc(C(F)(F)F)c1)c1ccno1	none
CCSc1nnc(NC(=O)CSc2ncnc3c2cnn3-c2ccccc2)s1	none
CC(C)N1CCc2c(sc(NC(=O)c3c(F)cccc3F)c2-c2nc3ccccc3s2)C1	RMI FANCM FP -10
COCCN1CCCc2ccc(NS(=O)(=O)c3cc(C)c(C)cc3OC)cc21	none
O=[N+]([O-])c1ccc(Sc2ccc(Cl)cc2Cl)c2nonc12	RMI FANCM FP 33
O=C(O)c1ncccc1Br	none
COCCN1CCCc2ccc(NS(=O)(=O)c3cc(Cl)ccc3C)cc21	none
CCCN1CCCc2cc(CCNC(=O)c3c(F)cccc3F)ccc21	none
COc1ccc(Nc2nc3ccccc3nc2NS(=O)(=O)c2ccc(NC(C)=O)cc2)cc1	RMI FANCM FP 7!
CCOc1ccccc1CN1C(=O)C2(SC(NC(C)=O)=NN2C(C)=O)c2cccc(Cl)c21 (stereo not given)	RMI FANCM FP 22
C=CCc1cccc(/C=N\Nc2nc(-c3ccc4ccccc4c3)cs2)c1O	RMI FANCM FP 14
O=C(COc1coc(CN2CCc3ccccc3C2)cc1=O)N1CCC(Cc2ccccc2)CC1	none
Oc1c(Br)cc(Br)cc1C=Nc1ccc(-c2ccccc2)cc1	none
O=S(=O)(c1ccccc1)N1CCC(c2nc(-c3cccc(Cl)c3)no2)CC1	none
O=S(=O)(N/N=C\c1ccc(O)cc1O)c1cc(C(F)(F)F)cc(C(F)(F)F)c1	none
C=CCn1c(=NC(=O)c2ccc(C(=O)OC)cc2)sc2cccc(OC)c21	none
CCOC(=O)c1ccc(-c2ccc(/C=C3/SC(=S)N(C(CCC(=O)O)C(=O)O)C3=O)o2)cc1 (stereo not given)	none
COc1ccc(C(=O)N/N=C\c2c(C)nn(-c3ccccc3)c2N2CCCCC2)cc1OC	none
O=C1/C(=C/c2cccnc2)SC(=S)N1c1ccccc1F	none
O=C(Nc1csc(-c2ccc(Oc3ccc(-c4nc(NC(=O)c5ccc(C(=O)c6ccccc6)cc5)cs4)cc3)cc2)n1)c1ccc(C(=O)c2ccccc2)cc1	RMI FANCM FP 25
COc1ccc(C2CC(c3cccs3)=NN2C(=O)CN2CCC(c3nc4ccccc4[nH]3)CC2)cc1 (stereo not given)	none
O=C(NCCn1ncccc1=O)Nc1ccccc1C(F)(F)F	none
O=C(Nc1ccccc1)c1csc(-c2ccccc2)n1	none
CCOc1ccc2ccccc2c1C(=O)NCC(c1cccs1)N(C)C (stereo not given)	none
O=c1c2nnn(Cc3cccc(Cl)c3)c2ncn1Cc1nc(-c2cccc(C(F)(F)F)c2)no1	none
CCn1c(C)c(C(C)=O)c2cc(OCC(O)Cn3nc(C)cc3C)ccc21 (stereo not given)	none
CC(=O)[C@]1(O)Cc2c(O)c3c(c(O)c2[C@@H](O[C@H]2C[C@H](N)[C@H](O)[C@H](C)O2)C1)C(=O)c1ccccc1C3=O	none
CCCOc1ccc(S(=O)(=O)Nc2ccc3c(c2)CC(=O)N3CC)cc1C	none
CCSc1nnc(NC(=O)c2cnn(-c3nc(C)cc(=O)[nH]3)c2C)s1	none
O=C(NCC(c1ccsc1)N1CCCCCC1)c1cc2ccccc2oc1=O (stereo not given)	none
CC(=O)Nc1cccc(C2=CC(c3cccc(Br)c3)n3ncnc3N2)c1 (stereo not given)	RMI FANCM FP 5
ICC1C[n+]2c(SCc3ccccc3)nc3sc4c(c3c2O1)CCCC4 (stereo not given)	none
CCS(=O)(=O)N1CCc2ccc(NC(=O)Cc3cccc4ccccc34)cc2C1	none
O=S(=O)(Oc1ccc(Oc2ccccc2)cc1)c1ccc(Cl)cc1	none
Oc1c(Br)cc(Br)cc1C=Nc1ccccc1F	RMI FANCM FP -4
CC(C)c1cc(=O)n2c(n1)SCC2CC(=O)N1CCN(Cc2ccccc2)CC1 (stereo not given)	none
